From PubChem BioAssay AID1861 (The Scripps Research Institute Molecular Screening Center, 2009)
The whole screen tested about 290,000 compounds, of which about 3,100 (1.1%) were called active. Cut-off read from the data, not from the text of the source: active = inhibition above about 16% (passing the limit was not always enough); inactive = the rest. The entries come from a sample that favours actives as a whole.

target: Neuropeptides B/W receptor type 1 (Homo sapiens) (UniProt P48145); assay: blockers of human neuropeptide B/W receptor 1 – cell-based, fluorescence, single concentration, primary screen (AID 1861); conditions: GPR7-expressing cells, fluorescence antagonist assay; at 4.4 µM; active compounds read high;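 note: cells stimulated with the agonist NPW; 0% = agonist with vehicle and 100% = vehicle without agonist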
Sequence (P48145 whole entry, looked up): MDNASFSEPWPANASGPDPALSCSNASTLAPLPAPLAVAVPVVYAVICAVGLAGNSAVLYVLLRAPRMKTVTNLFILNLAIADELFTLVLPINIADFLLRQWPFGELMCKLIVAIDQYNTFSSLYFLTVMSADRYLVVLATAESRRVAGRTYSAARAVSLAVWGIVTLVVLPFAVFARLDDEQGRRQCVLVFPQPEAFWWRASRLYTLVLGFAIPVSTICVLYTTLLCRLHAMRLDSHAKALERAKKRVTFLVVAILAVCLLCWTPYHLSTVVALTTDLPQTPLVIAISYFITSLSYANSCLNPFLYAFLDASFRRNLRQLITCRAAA

Row | Structure (SMILES) | inhibition
1 | OC(CNCc1ccc2c(c1)OCO2)COc1ccccc1 (stereo unspecified) | -0.63% (inactive)
2 | CCOC(=O)C1(CCOC)CCN(Cc2cc3ccccc3s2)CC1 | -2.08% (inactive)
3 | CCn1c(CC(=O)Nc2ccccc2)nnc1SCC(=O)N1CCOCC1 | -9.92% (inactive)
4 | CCOc1ccc(NC(=O)CC2NCCNC2=O)cc1 (stereo unspecified) | -18.5% (inactive)
5 | COc1cccc(C(=O)NNC(=O)c2cccc(F)c2)c1 | -2.7% (inactive)
6 | Cc1nc2ccc(S(=O)(=O)N(C)CC(=O)NC(C)c3ccccc3)cc2s1 (stereo unspecified) | 2.55% (inactive)
7 | COc1cccc(-c2cc(C(=O)N3CCN(c4ccccc4OC)CC3)no2)c1 | -15.8% (inactive)
8 | CCCc1ccc(OCC(O)CN2CCN(C(=O)OCC)CC2)cc1 (stereo unspecified) | -0.9% (inactive)
9 | O=C(OC1CCOC1=O)c1ccc(-c2nc3ccccc3s2)s1 (stereo unspecified) | 13.3% (active)
10 | O=C1CCN(Cc2ccc([N+](=O)[O-])cc2)CCN1[C@H](CO)Cc1ccccc1 | 0.55% (inactive)
11 | CCCCCCCCCCOC(=O)Cn1c(COc2ccc(C)cc2)[n+](C)c2ccccc21 | 19.5% (inactive)
12 | COC(=O)CN1C(=O)[C@H]2[C@@H](/C=C/c3ccccc3)N3C(=O)CN(CC4CC4)C(=O)[C@@]3(Cc3ccccc3)[C@H]2C1=O | -2.59% (inactive)
13 | COC(=O)c1cc(S(=O)(=O)Nc2ccc(C)c(F)c2)c[nH]1 | 4.7% (inactive)
14 | Cc1ccccc1CN1CCNC(=O)C1CC(=O)NCCC1=CCCCC1 (stereo unspecified) | -1.59% (inactive)
15 | C=CCn1c(CNS(=O)(=O)c2ccc(Br)cc2)nnc1SC | -2.9% (inactive)
16 | COCCOC1CCN(C(=O)c2ccc(OC)c(OC3CCN(C(C)C)CC3)c2)CC1 | -13.7% (inactive)
17 | Cc1ccccc1CN1C(=O)c2ccccc2Sc2ccc(C(=O)NCCCN3CCOCC3)cc21 | 24.2% (active)
18 | O=C(NCCc1c[nH]c2ccc(Cl)cc12)c1ccc([N+](=O)[O-])cc1 | 7.45% (inactive)

Row | Structure (SMILES) | inhibition
19 | CN1C/C(=C/c2cccs2)C(=O)/C(=C\c2cccs2)C1 | -7.39% (inactive)
20 | Cc1ccc(-c2nc(SCC(=O)Nc3ccccc3OC(F)F)c3c(C)c(C(=O)O)sc3n2)cc1 | 29.8% (active)
21 | CC(=O)N1CCCc2cc(S(=O)(=O)N3CCCC(C(=O)N4CCN(c5cccc(Cl)c5)CC4)C3)ccc21 (stereo unspecified) | 35.7% (active)
22 | O=C(Nc1cccc(Cl)c1Cl)c1ccccc1NC(=O)C1CC=CCC1C(=O)O (stereo unspecified) | 1.26% (inactive)
23 | O=C(OCC1O[C@@H](OC(=O)c2cc(O)c(O)c(O)c2)[C@@H](OC(=O)c2cc(O)c(O)c(O)c2)[C@@H](OC(=O)c2cc(O)c(O)c(O)c2)[C@@H]1OC(=O)c1cc(O)c(O)c(O)c1)c1cc(O)c(O)c(O)c1 (stereo partly specified) | -5.26% (inactive)
24 | Cc1ccc(C)c(S(=O)(=O)n2cnc3ccccc32)c1 | 8% (inactive)
25 | Cc1nonc1C1CCCN1C(=O)c1cc(COc2cccc(C(F)(F)F)c2)on1 (stereo unspecified) | -2.6% (inactive)
26 | COC(=O)Cc1ccc(NC(=S)NCc2ccc(Cl)cc2)cc1 | -7.45% (inactive)
27 | COc1ccc(S(=O)(=O)N2CCCCC2)cc1Br | 20.2% (active)
28 | CCN(CCn1cccn1)Cc1nc(-c2ccc(C(=O)OC)cc2)no1 | 9.06% (inactive)
29 | CN(C)CCOCCOc1ccc(Cl)c2ccccc12 | 14.1% (inactive)
30 | Cc1cccc(C(=O)NCCCN(C)CCCNC(=O)c2cccc(C)c2)c1 | -10.2% (inactive)
31 | O=C1c2ccccc2C(=O)N1CCC(c1ccccc1)c1ccco1 (stereo unspecified) | -19.2% (inactive)
32 | Cc1cccc(N(C(=O)c2sc(C)nc2C)C(C(=O)NCC2CCCO2)c2ccccc2)c1 (stereo unspecified) | -10.3% (inactive)
33 | COc1ccc(NS(=O)(=O)c2ccc(NC(=O)c3ccc(N(C)S(C)(=O)=O)cc3)cc2)cc1 | 22.9% (active)
34 | COc1cccc(NC(=O)CN2CCN(c3nc(-c4cccc(OC)c4)cs3)CC2)c1 | -9.85% (inactive)
35 | N#Cc1c(Cl)nc(-c2cccnc2)nc1-c1ccccc1 | 4.22% (inactive)
36 | Cc1cc(C)c(C(=O)CSc2nc(C)cc(=O)[nH]2)c(C)c1 | 5.17% (inactive)
